In publication PMC7862700, “An all-to-all approach to the identification of sequence-specific readers for epigenetic DNA modifications on cytosine”:

Experiments:
Experiment in all cases: DAPPL (digital affinity profiling via proximity ligation, sequencing); 10 mM Tris-HCl pH 7.5, 50 mM NaCl, 1 mM DTT, 4% glycerol, room temperature, 30 min; GST-TFs on glutathione beads, 16-mer random dsDNA library, 0.1% formaldehyde crosslink after washing; high values mean tight binding
FLI1 = biological target: T1, FLI1 (Homo sapiens, UniProt Q01543 1-452); conditions: protein: recombinant; tags: N-terminal GST; dsDNA, one strand shown
T1 sequence: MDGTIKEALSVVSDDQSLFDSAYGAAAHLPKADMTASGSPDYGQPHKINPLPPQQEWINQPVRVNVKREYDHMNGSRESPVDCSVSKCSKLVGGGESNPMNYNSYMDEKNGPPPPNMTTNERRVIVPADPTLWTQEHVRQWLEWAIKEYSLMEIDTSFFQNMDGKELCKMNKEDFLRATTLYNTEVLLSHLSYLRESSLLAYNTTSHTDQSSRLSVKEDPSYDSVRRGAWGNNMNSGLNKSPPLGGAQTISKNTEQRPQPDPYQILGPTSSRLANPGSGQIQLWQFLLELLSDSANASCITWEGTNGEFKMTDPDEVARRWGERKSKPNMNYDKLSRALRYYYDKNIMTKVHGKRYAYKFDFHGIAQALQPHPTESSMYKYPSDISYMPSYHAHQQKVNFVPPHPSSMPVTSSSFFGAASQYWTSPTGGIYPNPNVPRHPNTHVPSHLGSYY
Procedure, shortened: (§1)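 Binding signal is defined as a hexamer's read frequency for one factor over its frequency for the tag-only sample. To obtain reads, GST-fused human transcription factors were expressed in yeast, captured on glutathione beads, barcoded with DNA and pooled with that sample. Pools met 200 nmole of a 16-mer random double-stranded DNA library in Tris/NaCl/DTT/glycerol buffer for 30 min at room temperature before washing, 0.1% formaldehyde crosslinking, proximity ligation (BsaI/T4 ligase, 1 h, 37 °C), PCR and Illumina NextSeq500 sequencing.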

ELK1 = biological target: T2, ELK1 (Homo sapiens, UniProt P19419 1-428); conditions: protein: recombinant; tags: N-terminal GST; dsDNA, one strand shown
T2 sequence: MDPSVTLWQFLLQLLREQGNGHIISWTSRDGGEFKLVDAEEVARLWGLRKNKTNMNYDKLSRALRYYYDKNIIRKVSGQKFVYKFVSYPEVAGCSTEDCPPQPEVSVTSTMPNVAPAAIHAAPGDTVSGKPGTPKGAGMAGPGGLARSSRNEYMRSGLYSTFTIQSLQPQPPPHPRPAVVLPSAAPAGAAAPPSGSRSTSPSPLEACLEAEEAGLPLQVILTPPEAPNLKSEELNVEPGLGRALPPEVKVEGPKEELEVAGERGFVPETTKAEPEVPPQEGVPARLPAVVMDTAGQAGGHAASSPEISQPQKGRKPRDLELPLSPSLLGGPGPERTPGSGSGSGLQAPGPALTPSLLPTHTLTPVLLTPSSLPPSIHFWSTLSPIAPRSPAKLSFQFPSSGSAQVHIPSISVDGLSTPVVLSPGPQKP
Procedure, shortened: as §1

GABPA = biological target: T3, GABPA (Homo sapiens, UniProt Q06546 1-454); conditions: protein: recombinant; tags: N-terminal GST; dsDNA, one strand shown
T3 sequence: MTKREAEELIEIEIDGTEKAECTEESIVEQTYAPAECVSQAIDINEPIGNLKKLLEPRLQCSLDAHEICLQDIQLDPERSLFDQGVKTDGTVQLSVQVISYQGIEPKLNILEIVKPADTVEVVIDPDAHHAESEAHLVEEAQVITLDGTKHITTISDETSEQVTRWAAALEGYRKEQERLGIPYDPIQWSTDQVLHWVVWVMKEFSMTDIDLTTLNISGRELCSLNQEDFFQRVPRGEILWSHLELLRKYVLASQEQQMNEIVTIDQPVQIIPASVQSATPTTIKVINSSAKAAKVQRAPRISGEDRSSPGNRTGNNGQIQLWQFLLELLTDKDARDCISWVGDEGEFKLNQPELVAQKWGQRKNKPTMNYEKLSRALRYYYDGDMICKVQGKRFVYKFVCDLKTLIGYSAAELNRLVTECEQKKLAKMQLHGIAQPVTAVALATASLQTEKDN
Procedure, shortened: as §1

ERG = biological target: T4, ERG (Homo sapiens, UniProt P11308 1-479); conditions: protein: recombinant; tags: N-terminal GST; dsDNA, one strand shown
T4 sequence: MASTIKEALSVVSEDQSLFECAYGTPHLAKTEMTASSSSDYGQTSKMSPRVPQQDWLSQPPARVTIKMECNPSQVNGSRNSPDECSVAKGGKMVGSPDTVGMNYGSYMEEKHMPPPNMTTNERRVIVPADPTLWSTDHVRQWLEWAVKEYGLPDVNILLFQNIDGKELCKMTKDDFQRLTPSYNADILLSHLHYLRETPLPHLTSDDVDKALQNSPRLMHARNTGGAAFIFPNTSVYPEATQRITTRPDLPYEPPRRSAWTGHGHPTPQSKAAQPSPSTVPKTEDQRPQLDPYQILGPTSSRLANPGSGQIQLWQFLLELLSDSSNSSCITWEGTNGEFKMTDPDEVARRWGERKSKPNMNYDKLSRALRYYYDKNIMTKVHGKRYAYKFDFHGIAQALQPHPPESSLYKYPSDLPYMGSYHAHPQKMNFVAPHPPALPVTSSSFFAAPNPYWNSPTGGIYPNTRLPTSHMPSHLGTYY
Procedure, shortened: as §1

ELF1 = ELF1 (Homo sapiens, UniProt P32519 1-619); conditions: protein: recombinant; tags: N-terminal GST; dsDNA, one strand shown
ELF1, sequence (P32519 whole entry): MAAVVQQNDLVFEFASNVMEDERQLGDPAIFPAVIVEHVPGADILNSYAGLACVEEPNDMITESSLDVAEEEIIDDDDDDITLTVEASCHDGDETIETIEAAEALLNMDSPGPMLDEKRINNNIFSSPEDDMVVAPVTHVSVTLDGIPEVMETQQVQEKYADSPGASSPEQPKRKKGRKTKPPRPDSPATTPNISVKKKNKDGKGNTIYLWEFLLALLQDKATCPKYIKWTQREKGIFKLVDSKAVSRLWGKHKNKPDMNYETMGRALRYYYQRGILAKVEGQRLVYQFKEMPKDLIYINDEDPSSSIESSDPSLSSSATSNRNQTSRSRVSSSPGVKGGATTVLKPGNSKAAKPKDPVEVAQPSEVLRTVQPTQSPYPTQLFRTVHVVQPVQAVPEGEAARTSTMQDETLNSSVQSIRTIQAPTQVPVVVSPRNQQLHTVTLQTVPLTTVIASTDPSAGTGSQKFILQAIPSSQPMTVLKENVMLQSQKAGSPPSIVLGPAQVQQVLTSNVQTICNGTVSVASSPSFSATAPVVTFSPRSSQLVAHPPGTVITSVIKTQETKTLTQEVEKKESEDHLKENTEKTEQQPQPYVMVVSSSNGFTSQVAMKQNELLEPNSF
Procedure, shortened: as §1

EHF = biological target: T5, EHF (Homo sapiens, UniProt Q9NZC4 1-300); conditions: protein: recombinant; tags: N-terminal GST; dsDNA, one strand shown
T5 sequence: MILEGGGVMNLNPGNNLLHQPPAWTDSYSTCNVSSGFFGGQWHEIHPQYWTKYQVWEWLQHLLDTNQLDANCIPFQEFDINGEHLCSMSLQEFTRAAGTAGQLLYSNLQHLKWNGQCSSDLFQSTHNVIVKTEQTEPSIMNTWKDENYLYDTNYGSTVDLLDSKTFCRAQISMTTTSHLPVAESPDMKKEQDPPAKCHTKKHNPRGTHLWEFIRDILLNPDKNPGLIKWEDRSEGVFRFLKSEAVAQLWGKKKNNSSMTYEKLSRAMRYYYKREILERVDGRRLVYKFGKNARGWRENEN
Procedure, shortened: as §1

SPI1 = SPI1 (Homo sapiens, UniProt P17947 1-270); conditions: protein: recombinant; tags: N-terminal GST; dsDNA, one strand shown
Procedure, shortened: as §1

SPIB = SPIB (Homo sapiens, UniProt Q01892 1-262); conditions: protein: recombinant; tags: N-terminal GST; dsDNA, one strand shown
SPIB, sequence (Q01892 whole entry): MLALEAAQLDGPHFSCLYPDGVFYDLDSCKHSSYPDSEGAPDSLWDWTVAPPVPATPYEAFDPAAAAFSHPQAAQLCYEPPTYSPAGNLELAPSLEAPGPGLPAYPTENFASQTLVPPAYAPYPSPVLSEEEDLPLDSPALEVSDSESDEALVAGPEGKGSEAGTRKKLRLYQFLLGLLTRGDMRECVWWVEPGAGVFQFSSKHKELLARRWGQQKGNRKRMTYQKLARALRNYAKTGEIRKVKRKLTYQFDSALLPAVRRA
Procedure, shortened: as §1

ELK3 = biological target: T6, ELK3 (Homo sapiens, UniProt P41970 1-407); conditions: protein: recombinant; tags: N-terminal GST; dsDNA, one strand shown
T6 sequence: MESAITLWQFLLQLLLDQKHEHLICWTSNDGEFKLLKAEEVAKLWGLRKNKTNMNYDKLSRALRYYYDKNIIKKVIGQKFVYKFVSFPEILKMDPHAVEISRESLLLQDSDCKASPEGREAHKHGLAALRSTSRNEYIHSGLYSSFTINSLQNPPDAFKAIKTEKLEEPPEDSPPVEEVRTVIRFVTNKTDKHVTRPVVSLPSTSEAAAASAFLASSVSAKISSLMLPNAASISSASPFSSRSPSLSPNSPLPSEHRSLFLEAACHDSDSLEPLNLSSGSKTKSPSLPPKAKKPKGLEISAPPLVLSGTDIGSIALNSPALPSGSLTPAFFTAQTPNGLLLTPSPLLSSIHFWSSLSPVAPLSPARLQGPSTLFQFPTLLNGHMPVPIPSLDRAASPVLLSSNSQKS
Procedure, shortened: as §1

FEV = biological target: T7, FEV (Homo sapiens, UniProt Q99581 1-238); conditions: protein: recombinant; tags: N-terminal GST; dsDNA, one strand shown
T7 sequence: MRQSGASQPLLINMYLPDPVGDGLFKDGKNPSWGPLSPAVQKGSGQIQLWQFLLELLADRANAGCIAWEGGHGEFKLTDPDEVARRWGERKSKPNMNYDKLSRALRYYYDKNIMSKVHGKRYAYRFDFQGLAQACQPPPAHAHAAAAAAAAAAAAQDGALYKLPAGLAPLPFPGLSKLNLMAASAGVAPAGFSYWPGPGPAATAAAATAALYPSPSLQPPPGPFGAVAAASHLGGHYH
Procedure, shortened: as §1

ETV5 = ETV5 (Homo sapiens, UniProt P41161 1-510); conditions: protein: recombinant; tags: N-terminal GST; dsDNA, one strand shown
ETV5, sequence (P41161 whole entry): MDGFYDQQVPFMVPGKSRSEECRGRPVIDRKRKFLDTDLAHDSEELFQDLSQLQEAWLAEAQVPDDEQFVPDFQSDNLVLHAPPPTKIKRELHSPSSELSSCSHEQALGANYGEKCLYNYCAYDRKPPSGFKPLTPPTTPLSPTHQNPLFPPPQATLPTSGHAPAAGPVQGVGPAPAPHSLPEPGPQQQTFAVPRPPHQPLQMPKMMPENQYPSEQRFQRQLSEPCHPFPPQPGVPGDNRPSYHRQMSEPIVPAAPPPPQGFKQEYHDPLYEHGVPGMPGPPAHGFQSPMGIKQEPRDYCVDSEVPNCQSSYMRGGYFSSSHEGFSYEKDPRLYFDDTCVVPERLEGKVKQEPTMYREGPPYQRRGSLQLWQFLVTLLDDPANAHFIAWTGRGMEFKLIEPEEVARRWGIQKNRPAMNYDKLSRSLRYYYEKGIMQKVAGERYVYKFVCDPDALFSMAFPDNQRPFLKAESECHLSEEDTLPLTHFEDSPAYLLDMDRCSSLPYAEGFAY
Procedure, shortened: as §1

HSF1 = HSF1 (Homo sapiens, UniProt Q00613 1-529); conditions: protein: recombinant; tags: N-terminal GST; chain copies: 3; dsDNA, one strand shown
HSF1, sequence (Q00613 whole entry): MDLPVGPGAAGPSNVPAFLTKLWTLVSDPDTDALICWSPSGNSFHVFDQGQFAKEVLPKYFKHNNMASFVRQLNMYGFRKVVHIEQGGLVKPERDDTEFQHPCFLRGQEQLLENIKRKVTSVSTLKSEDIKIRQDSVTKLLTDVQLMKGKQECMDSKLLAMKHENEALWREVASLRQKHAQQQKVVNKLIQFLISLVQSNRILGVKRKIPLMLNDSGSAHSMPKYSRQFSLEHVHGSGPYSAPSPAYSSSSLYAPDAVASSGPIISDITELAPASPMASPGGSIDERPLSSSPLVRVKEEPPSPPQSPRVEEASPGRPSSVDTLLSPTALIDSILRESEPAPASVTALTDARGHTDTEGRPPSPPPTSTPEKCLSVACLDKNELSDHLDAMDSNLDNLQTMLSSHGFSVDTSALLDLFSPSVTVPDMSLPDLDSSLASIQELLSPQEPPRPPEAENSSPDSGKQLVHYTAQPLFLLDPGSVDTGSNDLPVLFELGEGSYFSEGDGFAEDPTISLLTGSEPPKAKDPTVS
Procedure, shortened: as §1

SPIC = biological target: T8, SPIC (Homo sapiens, UniProt Q8N5J4 1-248); conditions: protein: recombinant; tags: N-terminal GST; dsDNA, one strand shown
T8 sequence: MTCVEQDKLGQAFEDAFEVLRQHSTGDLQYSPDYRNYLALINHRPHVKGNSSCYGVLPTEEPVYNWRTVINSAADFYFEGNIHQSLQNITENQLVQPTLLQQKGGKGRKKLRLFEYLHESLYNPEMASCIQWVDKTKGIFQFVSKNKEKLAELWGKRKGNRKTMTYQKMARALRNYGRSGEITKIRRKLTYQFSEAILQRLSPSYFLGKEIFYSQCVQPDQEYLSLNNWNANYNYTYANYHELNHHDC
Procedure, shortened: as §1

ELF4 = ELF4 (Homo sapiens, UniProt Q99607 1-663); conditions: protein: recombinant; tags: N-terminal GST; dsDNA, one strand shown
ELF4, sequence (Q99607 whole entry): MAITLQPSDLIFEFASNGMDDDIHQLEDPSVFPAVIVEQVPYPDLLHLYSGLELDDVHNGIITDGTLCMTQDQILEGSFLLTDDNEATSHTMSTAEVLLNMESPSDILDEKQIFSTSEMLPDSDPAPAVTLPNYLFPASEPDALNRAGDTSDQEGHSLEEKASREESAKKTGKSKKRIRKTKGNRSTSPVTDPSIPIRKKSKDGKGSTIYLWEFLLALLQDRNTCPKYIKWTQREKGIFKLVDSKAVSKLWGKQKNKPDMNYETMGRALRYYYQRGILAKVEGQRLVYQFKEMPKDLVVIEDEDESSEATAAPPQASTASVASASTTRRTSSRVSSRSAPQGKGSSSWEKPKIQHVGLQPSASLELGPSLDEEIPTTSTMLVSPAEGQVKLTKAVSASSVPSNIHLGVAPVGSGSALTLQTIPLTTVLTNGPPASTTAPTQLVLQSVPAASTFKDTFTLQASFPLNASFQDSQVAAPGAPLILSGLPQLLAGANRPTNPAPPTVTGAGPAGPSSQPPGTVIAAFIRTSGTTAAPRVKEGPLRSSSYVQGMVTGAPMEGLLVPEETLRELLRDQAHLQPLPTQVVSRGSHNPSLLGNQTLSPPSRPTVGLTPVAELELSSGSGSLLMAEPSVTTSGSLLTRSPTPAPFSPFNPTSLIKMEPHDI
Procedure, shortened: as §1

ELK4 = biological target: T9, ELK4 (Homo sapiens, UniProt P28324-2 1-405); conditions: protein: recombinant; tags: N-terminal GST; dsDNA, one strand shown
T9 sequence: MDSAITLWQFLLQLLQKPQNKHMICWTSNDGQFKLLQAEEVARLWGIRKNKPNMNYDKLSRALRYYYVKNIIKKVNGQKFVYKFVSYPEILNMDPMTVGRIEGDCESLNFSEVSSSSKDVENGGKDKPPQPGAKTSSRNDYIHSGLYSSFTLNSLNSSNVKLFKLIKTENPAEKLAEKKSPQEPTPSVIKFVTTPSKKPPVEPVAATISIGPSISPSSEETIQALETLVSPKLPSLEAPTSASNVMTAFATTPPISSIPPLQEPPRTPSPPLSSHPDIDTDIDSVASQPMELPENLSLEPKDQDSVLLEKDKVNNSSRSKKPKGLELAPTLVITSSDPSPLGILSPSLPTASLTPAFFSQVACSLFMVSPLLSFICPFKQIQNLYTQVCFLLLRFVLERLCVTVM
Procedure, shortened: as §1

ETV2 = biological target: T10, ETV2 (Homo sapiens, UniProt O00321 1-342); conditions: protein: recombinant; tags: N-terminal GST; dsDNA, one strand shown
T10 sequence: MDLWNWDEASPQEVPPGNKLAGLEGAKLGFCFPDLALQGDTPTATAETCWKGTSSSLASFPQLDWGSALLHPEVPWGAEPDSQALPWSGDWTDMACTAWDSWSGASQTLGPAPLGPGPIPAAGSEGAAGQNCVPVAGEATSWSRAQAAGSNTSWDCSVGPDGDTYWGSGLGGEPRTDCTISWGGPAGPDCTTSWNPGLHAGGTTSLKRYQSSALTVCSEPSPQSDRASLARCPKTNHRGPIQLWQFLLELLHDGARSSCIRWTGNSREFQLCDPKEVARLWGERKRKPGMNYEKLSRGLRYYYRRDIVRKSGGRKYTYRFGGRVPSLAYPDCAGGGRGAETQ
Procedure, shortened: as §1

ELF3 = biological target: T11, ELF3 (Homo sapiens, UniProt P78545 1-371); conditions: protein: recombinant; tags: N-terminal GST; dsDNA, one strand shown
T11 sequence: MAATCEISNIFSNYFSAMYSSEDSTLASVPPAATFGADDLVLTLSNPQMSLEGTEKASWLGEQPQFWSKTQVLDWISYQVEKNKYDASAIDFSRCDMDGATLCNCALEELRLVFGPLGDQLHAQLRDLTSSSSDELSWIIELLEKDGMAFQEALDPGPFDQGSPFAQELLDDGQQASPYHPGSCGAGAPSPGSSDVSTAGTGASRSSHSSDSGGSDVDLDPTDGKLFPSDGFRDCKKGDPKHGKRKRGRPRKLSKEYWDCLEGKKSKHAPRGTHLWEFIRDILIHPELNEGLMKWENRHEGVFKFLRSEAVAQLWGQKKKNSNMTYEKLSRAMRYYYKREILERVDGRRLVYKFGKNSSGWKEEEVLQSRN
Procedure, shortened: as §1

CRX = CRX (Homo sapiens, UniProt O43186 1-299); conditions: protein: recombinant; tags: N-terminal GST; dsDNA, one strand shown
CRX, sequence (O43186 whole entry): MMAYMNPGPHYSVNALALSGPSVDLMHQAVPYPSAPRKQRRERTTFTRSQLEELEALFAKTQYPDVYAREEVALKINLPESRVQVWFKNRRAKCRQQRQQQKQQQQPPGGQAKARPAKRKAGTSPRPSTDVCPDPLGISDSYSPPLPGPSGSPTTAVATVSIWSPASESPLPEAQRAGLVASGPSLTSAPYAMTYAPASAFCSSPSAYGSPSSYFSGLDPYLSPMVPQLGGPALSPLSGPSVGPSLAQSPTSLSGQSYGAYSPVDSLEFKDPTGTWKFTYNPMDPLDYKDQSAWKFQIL
Procedure, shortened: as §1

ETV1 = ETV1 (Homo sapiens, UniProt P50549 1-477); conditions: protein: recombinant; tags: N-terminal GST; dsDNA, one strand shown
ETV1, sequence (P50549 whole entry): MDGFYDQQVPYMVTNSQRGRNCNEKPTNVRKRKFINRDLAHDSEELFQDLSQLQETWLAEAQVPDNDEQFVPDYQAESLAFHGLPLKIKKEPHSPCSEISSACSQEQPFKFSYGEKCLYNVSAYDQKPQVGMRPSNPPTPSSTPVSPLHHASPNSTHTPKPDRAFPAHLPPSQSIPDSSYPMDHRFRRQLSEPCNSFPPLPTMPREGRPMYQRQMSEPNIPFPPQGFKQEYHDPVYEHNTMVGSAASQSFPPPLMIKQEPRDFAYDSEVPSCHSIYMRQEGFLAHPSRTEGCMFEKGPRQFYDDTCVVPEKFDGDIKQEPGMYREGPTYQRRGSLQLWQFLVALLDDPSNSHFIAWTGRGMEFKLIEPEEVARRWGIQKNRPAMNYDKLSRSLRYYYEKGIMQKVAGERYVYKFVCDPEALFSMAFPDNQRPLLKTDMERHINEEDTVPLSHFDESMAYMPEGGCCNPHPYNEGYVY
Procedure, shortened: as §1

CTCCTA
binding signal (FLI1): 1.47 fold enrichment (6-mer frequency, TF over GST control) | binding signal (ELK1): 1.19 fold enrichment (6-mer frequency, TF over GST control) | binding signal (GABPA): 1.38 fold enrichment (6-mer frequency, TF over GST control) | binding signal (ERG): 1.22 fold enrichment (6-mer frequency, TF over GST control) | binding signal (ELF1): 1.24 fold enrichment (6-mer frequency, TF over GST control) | binding signal (EHF): 1.25 fold enrichment (6-mer frequency, TF over GST control) | binding signal (SPI1): 1.46 fold enrichment (6-mer frequency, TF over GST control) | binding signal (SPIB): 1.4 fold enrichment (6-mer frequency, TF over GST control) | binding signal (ELK3): 1.24 fold enrichment (6-mer frequency, TF over GST control) | binding signal (FEV): 1.32 fold enrichment (6-mer frequency, TF over GST control) | binding signal (ETV5): 1.28 fold enrichment (6-mer frequency, TF over GST control) | binding signal (HSF1): 1.39 fold enrichment (6-mer frequency, TF over GST control) | binding signal (SPIC): 1.49 fold enrichment (6-mer frequency, TF over GST control) | binding signal (ELF4): 1.44 fold enrichment (6-mer frequency, TF over GST control) | binding signal (ELK4): 1.46 fold enrichment (6-mer frequency, TF over GST control) | binding signal (ETV2): 1.24 fold enrichment (6-mer frequency, TF over GST control) | binding signal (ELF3): 1.31 fold enrichment (6-mer frequency, TF over GST control) | binding signal (CRX): 1.49 fold enrichment (6-mer frequency, TF over GST control) | binding signal (ETV1): 1.29 fold enrichment (6-mer frequency, TF over GST control)
